This note sets out measurements from PubChem BioAssay (NCATS).

Inconclusive results are not listed. The source made the active and inactive calls. The call rests on the fitted dose curve.
Potency means the concentration at half of the fitted maximal effect.

The nature of this experiment: Primary qHTS to identify inhibitors of SARS-CoV-2 cell entry (AID 1645846). Further: nearly all actives have a fitted effect of over 45% in size. The following applies: SARS-CoV-2 pseudovirus cell entry assay, luminescence; activity change, negative = inhibition: at 57.1 µM (top of the series) unless noted; series mostly up to 57.1 µM. The method, boiled down:
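HEK293 cells stably expressing human ACE2, pre-treated 1 h with compound, then infected with MLV particles pseudotyped with Wuhan-Hu-1 spike (C-terminal 19-aa truncation). Luciferase luminescence after 48 h at 37 °C, normalised to spike PP and bald PP.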
On the technique in general: In qHTS, concentration-response curves come from the screen itself.
For `COc1cc2ncnc(Nc3cccc(Br)c3)c2cc1OC`, the activity change, negative = inhibition is -19.5%.

Regarding `Cc1ccn(-c2ccc(-c3ncco3)cc2)c(=O)c1-c1ccc2nc(N)ncc2c1`, the Potency entry is “inactive”.

In the case of `C[C@@H](NC(=O)c1ncnc(N)c1Cl)c1ncc(C(=O)Nc2cc(C(F)(F)F)c(Cl)cn2)s1`, the activity change, negative = inhibition is -12.7%.

As for `Nc1nc(N)c2nc(-c3cccc(O)c3)c(-c3cccc(O)c3)nc2n1`, the activity change, negative = inhibition was -9.58%.

As to `Cc1c(Cn2c(C)nc3c(C(=O)O)cc(N4CCOCC4)cc32)cccc1C(F)(F)F`, the activity change, negative = inhibition was -3.96%.

For `COc1ccc(C=Cc2cc(OC)c(OC)c(OC)c2)cc1NC(=O)[C@H](N)CO`, the activity change, negative = inhibition is -66.1%.

As to `NC(=O)N1CCC(CC(=O)N2CCC([C@H]3c4ncc(Br)cc4CCc4cc(Cl)cc(Br)c43)CC2)CC1`, the activity change, negative = inhibition is -87.3%.

Turning to `CCOC(=O)C1=C(C)NC(=S)NC1c1cccc(O)c1` (centres undefined), the activity change, negative = inhibition is -13.9%.

As for `COCCOc1ccc2c(c1)ncn2-c1ccc2cccc(N3CCC(N)CC3)c2n1`, the Potency is 12.6 µM (active).

With `NC(=O)Nc1cc(-c2ccc(CN3CCOCC3)cc2)sc1C(N)=O`, the activity change, negative = inhibition is -10.1%.

As to `COc1ccc(S(=O)(=O)Nc2cccnc2Nc2ccc(O)cc2)cc1`, the Potency was 6.31 µM (active).

For `Cc1ccc(NC(=O)c2cccc(N(C)C)c2)cc1NC(=O)c1ccc(O)cc1`, the Potency result was “inactive”.

Consider `CC1=C(CC(=O)O)c2cc(F)ccc2C1=Cc1ccc(S(C)=O)cc1` (centres undefined), for which the activity change, negative = inhibition was -11.8%.

As for `O=C(Nc1cccc(Br)c1)c1cccc(S(=O)(=O)N2CCCCCC2)c1`, the Potency is 31.6 µM (active).
